Experimental data from PubChem BioAssay AID1159580 (chemical genetic matrix, 2015).
The campaign covered roughly 5,500 compounds. About 2,000 (36%) were called active. About 18% were inconclusive and are not listed. Rule as the data show it: active = normalized growth mostly below about 0.91 (no sharp cut-off); inconclusive = no clear call, values can overlap the other calls; inactive = mostly above about 0.92. The list shows a part of the results.

Experiment: chemical genetic growth profiling, strain panel (AID 1159580);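 also: tested at 20 µM; growth read once vehicle control cultures reached saturation at 30 °C; 1 = growth at the plate median or of vehicle wells; lower values mean less growth of the strain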
Conditions: S. cerevisiae deletion strains, growth OD

Measured: normalized growth

N#CSCC(=O)c1ccccc1
active: locus YAR019C, strain CDC15, stronger effect = lower value 0.0948 | locus YBL105C, strain PKC1, stronger effect = lower value 0.0869 | locus YBR135W, strain CKS1, stronger effect = lower value 0.0998 | locus YBR136W, strain MEC1, stronger effect = lower value 0.0968 | locus YBR160W, strain CDC28, stronger effect = lower value 0.101 | locus YDL017W, strain CDC7, stronger effect = lower value 0.092 | locus YDL028C, strain MPS1, stronger effect = lower value 0.108 | locus YDL101C, strain DUN1, stronger effect = lower value 0.159 | locus YDL108W, strain KIN28, stronger effect = lower value 0.107 | locus YDL214C, strain PRR2, stronger effect = lower value 0.125 | locus YDR052C, strain DBF4, stronger effect = lower value 0.273 | locus YDR477W, strain SNF1, stronger effect = lower value 0.107 | locus YER123W, strain YCK3, stronger effect = lower value 0.121 | locus YER133W, strain GLC7, stronger effect = lower value 0.12 | locus YFL009W, strain cdc4, stronger effect = lower value 0.104 | locus YFL029C, strain CAK1, stronger effect = lower value 0.0973 | locus YFR003C, strain YPI1, stronger effect = lower value 0.0991 | locus YFR019W, strain FAB1, stronger effect = lower value 0.0919 | locus YGR040W, strain KSS1, stronger effect = lower value 0.119 | locus YGR052W, strain FMP48, stronger effect = lower value 0.127 | locus YGR092W, strain DBF2, stronger effect = lower value 0.0982 | locus YHR030C, strain SLT2, stronger effect = lower value 0.111 | locus YHR079C, strain IRE1, stronger effect = lower value 0.107 | locus YHR082C, strain KSP1, stronger effect = lower value 0.145 | locus YHR205W, strain SCH9, stronger effect = lower value 0.00392 | locus YIL147C, strain SLN1, stronger effect = lower value 0.0993 | locus YJL095W, strain BCK1, stronger effect = lower value 0.101 | locus YJL128C, strain PBS2, stronger effect = lower value 0.499 | locus YJL157C, strain FAR1, stronger effect = lower value 0.0986 | locus YJR016C, strain ILV3, stronger effect = lower value 0.0975 | locus YJR066W, strain TOR1 (second series), stronger effect = lower value 0.101 | locus YJR066W, strain TOR1, stronger effect = lower value 0.122 | locus YKL048C, strain ELM1, stronger effect = lower value 0.154 | locus YKL067W, strain YNK1, stronger effect = lower value 0.119 | locus YKL101W, strain HSL1, stronger effect = lower value 0.115 | locus YKL193C, strain SDS22, stronger effect = lower value 0.105 | locus YKL203C, strain TOR2, stronger effect = lower value 0.112 | locus YLR113W, strain HOG1, stronger effect = lower value 0.147 | locus YLR133W, strain CKI1, stronger effect = lower value 0.0895 | locus YLR403W, strain SFP1, stronger effect = lower value 0.0174 | locus YML070W, strain DAK1, stronger effect = lower value 0.126 | locus YMR001C, strain CDC5, stronger effect = lower value 0.0981 | locus YMR205C, strain PFK2 (second series), stronger effect = lower value 0.095 | locus YMR277W, strain FCP1, stronger effect = lower value 0.0965 | locus YNL006W, strain LST8, stronger effect = lower value 0.0939 | locus YNL020C, strain ARK1, stronger effect = lower value 0.0915 | locus YNL161W, strain CBK1, stronger effect = lower value 0.0943 | locus YNL183C, strain NPR1, stronger effect = lower value 0.13 | locus YNL207W, strain RIO2, stronger effect = lower value 0.121 | locus YNL222W, strain SSU72, stronger effect = lower value 0.0984 | locus YNL307C, strain MCK1 (second series), stronger effect = lower value 0.0995 | locus YOL078W, strain AVO1, stronger effect = lower value 0.107 | locus YOL136C, strain PFK27, stronger effect = lower value 0.14 | locus YOR061W, strain CKA2, stronger effect = lower value 0.158 | locus YOR119C, strain RIO1, stronger effect = lower value 0.132 | locus YOR231W, strain MKK1, stronger effect = lower value 0.118 | locus YOR329C, strain SCD5, stronger effect = lower value 0.0919 | locus YPL031C, strain PHO85, stronger effect = lower value 0.107 | locus YPL153C, strain RAD53, stronger effect = lower value 0.117 | locus YPL204W, strain HRR25, stronger effect = lower value 0.109 | locus YPL209C, strain IPL1, stronger effect = lower value 0.0967 | locus YPL256C, strain CLN2, stronger effect = lower value 0.135 | locus YPR025C, strain CCL1, stronger effect = lower value 0.0952 | locus YPR106W, strain ISR1, stronger effect = lower value 0.469 | locus YPR111W, strain DBF20, stronger effect = lower value 0.505 | strain NNK1, stronger effect = lower value 0.0857 | strain TSCII, stronger effect = lower value 0.0982
